# Measurements taken from PubChem BioAssay (NCI).
# Several values for one entry are separate records, joined by “and”; a condition that tells them apart may be missing. Equal entries are not always repeated. The panel holds about 83,000 compounds, 20% with a hit somewhere; the sample as a whole holds those more often.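 Activity criterion: percent growth below 10, measured after cells in 96-well plates were exposed to a single compound concentration for 48 hours.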 A number with no mark means an inactive call. Activity calls are given as the source filed them.
# What was measured:
# Experiment in all cases: NCI-60 one-dose screen, 48 h (100 = growth as untreated, 0 = no growth, -100 = all killed)
# Settings in all cases: 10 µM unless noted
# DU-145 prostate = test system: DU-145 prostate
# K-562 leukemia = test system: K-562 leukemia
# MALME-3M melanoma = test system: MALME-3M melanoma
# MDA-MB-231 breast = test system: MDA-MB-231 breast
# RXF 393 renal = test system: RXF 393 renal
# SF-268 CNS = test system: SF-268 CNS
# SF-295 CNS = test system: SF-295 CNS
# SF-539 CNS = test system: SF-539 CNS
# UACC-257 melanoma = test system: UACC-257 melanoma
# M14 melanoma = test system: M14 melanoma
# HCT-15 colon = test system: HCT-15 colon
# HT29 colon = test system: HT29 colon
# SNB-75 CNS = test system: SNB-75 CNS
# SNB-19 CNS = test system: SNB-19 CNS
# U251 CNS = test system: U251 CNS
# PC-3 prostate = test system: PC-3 prostate
# SK-MEL-5 melanoma = test system: SK-MEL-5 melanoma
# UACC-62 melanoma = test system: UACC-62 melanoma
# LOX IMVI melanoma = test system: LOX IMVI melanoma
# SK-MEL-28 melanoma = test system: SK-MEL-28 melanoma
Structure (SMILES),growth (DU-145 prostate),growth (K-562 leukemia),growth (MALME-3M melanoma),growth (MDA-MB-231 breast),growth (RXF 393 renal),growth (SF-268 CNS),growth (SF-295 CNS),growth (SF-539 CNS),growth (UACC-257 melanoma),growth (M14 melanoma),growth (HCT-15 colon),growth (HT29 colon),growth (SNB-75 CNS),growth (SNB-19 CNS),growth (U251 CNS),growth (PC-3 prostate),growth (SK-MEL-5 melanoma),growth (UACC-62 melanoma),growth (LOX IMVI melanoma),growth (SK-MEL-28 melanoma)
O=C(O)C(O)c1ccc(Cl)cc1 (stereo not given),112% and 109%,118%,110% and 102%,96.8% and 119%,88.5% and 122%,110% and 101%,101% and 116%,97.5% and 118%,109% and 91.8%,99.9% and 104%,102%,116% and 104%,100% and 112%,106% and 108%,106% and 100%,92.7% and 103%,81.4% and 106%,103% and 106%,101% and 106%,
C/C(=C\c1ccn(-c2ccc(N)cc2F)n1)[C@@H]1C[C@@H]2O[C@]2(C)CCC[C@H](C)[C@H](O)[C@@H](C)C(=O)C(C)(C)[C@@H](O)CC(=O)O1,-19.4% (active),11.8%,30.9%,20.8%,-7.39% (active),29.7%,8.62% (active),-4.08% (active),56.3%,-5.99% (active),14%,13.1%,-6.93% (active),26%,18.9%,17%,8.85% (active),11.6%,27.3%,54.5%
O=[N+]([O-])c1cc(Cl)c(Cl)cc1Cl,111% and 121%,114% and 110%,115% and 126%,99.7% and 124%,142% and 111%,105% and 114%,97.8% and 112%,82.4% and 102%,80.1% and 111%,102% and 114%,104% and 108%,124% and 111%,93.8% and 121%,101% and 131%,93.4% and 102%,96.1% and 102%,123% and 105%,91.4% and 115%,96.5% and 98.4%,
CCC(Br)(CC)C(=O)NC(N)=O,107%,105%,106%,121%,114%,102%,97.7%,89.9%,104%,102%,103%,108%,86.1%,104%,105%,91.4%,99.2%,100%,102%,109%
C=CC[PH+](c1ccccc1)c1ccccc1.C=CC[PH+](c1ccccc1)c1ccccc1.[Pt+2].[S-]c1ncccn1.[S-]c1ncccn1,35.5%,5% (active),-10.8% (active),7.07% (active),-77.6% (active),87.4%,84.2%,60.2%,66.7%,1.19% (active),-29.3% (active),0.0923% (active),58.3%,74.9%,59.1%,38.8%,66.6%,27.7%,-68.3% (active),-30.9% (active)
CCOP(=O)(OCC)C(=O)N(CC)CC,107%,121%,108%,99.8%,101%,101%,98.8%,113%,88.4%,101%,98.4%,114%,102%,103%,95%,96.5%,94.4%,107%,104%,115%
CCCCCCCCCCCCCCCCCCn1cc[n+](C)c1,-54% (active) and -62.3% (active),28.3% and 17.9%,-33.7% (active) and -30.7% (active),-66.2% (active) and -80.2% (active),-28.3% (active) and -62.1% (active),-45.4% (active) and -45.3% (active),-10.4% (active) and -21.5% (active),-85.2% (active) and -82.9% (active),-38% (active) and -47.9% (active),-62.4% (active) and -49.9% (active),3.3% (active) and -54.8% (active),-42.1% (active) and -36.8% (active),-74.4% (active) and -55.1% (active),-47.5% (active) and -68% (active),-0.673% (active) and -63.9% (active),-7.74% (active) and -8.63% (active),-81.1% (active) and -74.1% (active),-70.9% (active) and -82.1% (active),0.132% (active) and -52.2% (active),-49.4% (active) and -52.8% (active)
CCOP(=O)(NC)OCC,112%,120%,121%,104%,118%,98.7%,129%,101%,121%,94.8%,112%,109%,103%,102%,107%,85.4%,100%,108%,102%,104%
O=NN(c1ccccc1)c1ccccc1,103%,113%,86.2%,98.9%,98.3%,100%,102%,106%,96%,106%,103%,119%,101%,106%,99.2%,98%,98.6%,95.4%,100%,
CN(C)c1ccc([N+](=O)[O-])c([N+](=O)[O-])c1,103% and 113%,113% and 104%,100%,98.4% and 99.1%,111% and 95.3%,106% and 111%,112% and 106%,128% and 104%,95.7% and 88.2%,99.4% and 93.7%,110% and 100%,109% and 102%,93% and 86.4%,106% and 102%,101% and 96.9%,105% and 100%,101% and 97%,97.6% and 90.3%,93%,104%
CC1=C([Te]c2ccccc2)C(=O)c2ccccc2C1=O,-53.4% (active),14.7%,-49.5% (active),-24.6% (active),-35.5% (active),-18.1% (active),-34.5% (active),-71.4% (active),-26.2% (active),-22.1% (active),-43.6% (active),-22.7% (active),-25.6% (active),2.43% (active),-30.1% (active),-30.8% (active),-95% (active),-24.9% (active),-41.7% (active),
CC[C@H](C)[C@H](NC(=O)c1ncccn1)C(=O)N(C)[C@H](C[C@@H](OC(C)=O)c1nc(C(=O)N[C@@H](Cc2ccccc2)C[C@H](C)C(=O)OC)cs1)C(C)C,9.45% (active),7.26% (active),60.7%,4.19% (active),-8.95% (active),30.6%,14.4%,-51.1% (active),50.2%,5.61% (active),10.3%,-2.02% (active),-3.1% (active),44.1%,16.7%,27.7%,21.5%,46.9%,21.4%,
CO[C@H]1[C@H](O[C@@H]2C[C@@H]3C/C=C/C(=O)O[C@@H](CO)C[C@H](O)[C@@H]4C[C@H](C)[C@H](C/C=C\C=C\[C@H](C)C[C@H](C2)O3)O4)O[C@@H](C)[C@H](O)[C@H]1O,52.5%,25.4%,85.5%,92.9%,88%,86.4%,14.1%,70.8%,9.72% (active),74.7%,47.4%,66.1%,56.7%,52.2%,40.3%,35%,19.2%,61.8%,59.7%,76.1%
